Assay outcomes from PubChem BioAssay.
MITF primary – inhibitors of human MITF; inhibition, % at 2.6 µM; 650,000 tested, 0.91% active; AlphaScreen MITF homodimerization, bead proximity signal; in the data active means inhibition above about 50%;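 further: 0% = vehicle wells with protein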
TEAD-YAP block – TEAD-YAP interaction inhibition. HEK-TIYL cells, TEAD-Gal4/YAP UAS-luciferase luminescence. inhibition, % at 9.12 µM. 640,000 tested, 1.4% active; in the data active means inhibition above about 32%;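 further: 0% = median of test compound wells and 100% = reference inhibitor wells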
FBW7 activator – human FBW7 E3 ligase activation, primary screen. 650,000 tested, 0.13% active. Q969H0. AID 1259310. AlphaScreen FBW7–phospho-cyclin E peptide binding, activator screen. normalized activity (activation), % at 26.1 µM; in the data active means normalized activity above about 1.9%;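 further: purified mutant Fbw7 with reduced substrate affinity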
GPR151 activ – human GPR151 activation; Q8TDV0; AID 1508602; 650,000 tested, 1% active; PathHunter beta-arrestin GPR151 cells, luminescence; activation, % at 11.2 µM; in the data active means activation above about 4.9%;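 further: 0% = median of compound wells and 100% = cells with positive control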
An asterisk follows results filed as active. Hits are enriched below; roughly 3.4% of the tested compounds scored in any of these assays.

Screening CCN(C(=O)COc1cc(C)ccc1C)c1ccccc1 returned MITF primary 23, TEAD-YAP block -3, FBW7 activator 1 and GPR151 activ -1.
Screening CCOC(=O)c1ccc(NC(=O)CN2C(=O)CC(C)(C)S(=O)(=O)c3ccccc32)cc1 returned MITF primary 5, TEAD-YAP block 22, FBW7 activator 5.2* and GPR151 activ -1.
CC1=C(C#N)C(c2cc([N+](=O)[O-])ccc2OC(F)F)C(C#N)=C(C)N1 was read as MITF primary 19, TEAD-YAP block 42*, FBW7 activator 1 and GPR151 activ 0.
`COC(=O)CN1C(=O)S/C(=C/C=C/c2ccccc2[N+](=O)[O-])C1=O` gave MITF primary 17, TEAD-YAP block 4, FBW7 activator 0 and GPR151 activ -1.
Screening CCN1C(=O)/C(=C\C(C)=C\c2ccco2)SC1=S returned MITF primary 18, TEAD-YAP block -6, FBW7 activator 0 and GPR151 activ 0.
CC(C)n1cnc2c(Nc3ccccc3)nc(-c3cccc(N)c3)nc21 was read as MITF primary 6, TEAD-YAP block 13, FBW7 activator 0 and GPR151 activ -1.
For FC(F)(F)c1ccccc1NC(=S)N/N=C1\CC2CC=CC12 (stereo not drawn) the results were MITF primary 19, TEAD-YAP block 47*, FBW7 activator 0 and GPR151 activ -1.
For CCOC(=O)c1cc(NC(=O)Cn2cc(C=O)c3ccccc32)ccc1Cl the results were MITF primary 15, TEAD-YAP block 35*, FBW7 activator 0 and GPR151 activ 1.
COc1ccc(OC)c(Cc2nnc(CCC(=O)NCCc3nc(C)c(C)s3)o2)c1 was read as MITF primary 11, TEAD-YAP block -9, FBW7 activator 0 and GPR151 activ -1.
`CCn1nc(C)cc1C(=O)N1CCC[C@@H]2CN(C(=O)Cc3cccc(OC)c3)CC[C@H]21` gave MITF primary 3, TEAD-YAP block 8, FBW7 activator 0 and GPR151 activ 1.
For COC(=O)[C@@H]1C[C@H](NC(=O)c2cccnc2)CN1Cc1cc(C)ccc1C the results were MITF primary -10, TEAD-YAP block 3, FBW7 activator 0 and GPR151 activ -1.
For Cc1ccc2c(c1)C1OCCC1C(c1cccs1)N2 (stereo not drawn) the results were MITF primary 0, TEAD-YAP block 42*, FBW7 activator 0 and GPR151 activ 0.
Screening COc1ccc(C2CC(=O)C3=C(C2)NC(C)=C(C(=O)OC(C)C)C3c2cccc(Cl)c2)cc1OC (stereo not drawn) returned MITF primary 5, TEAD-YAP block 46*, FBW7 activator 1 and GPR151 activ 0.
O=C(c1cc(COc2ccc3ncccc3c2)on1)N1CCCC(OCc2ccccn2)C1 (stereo not drawn) was read as MITF primary 6, TEAD-YAP block 39*, FBW7 activator 0 and GPR151 activ 2.
`Cc1cccc(NC(=O)c2ccc(CN3CCc4ccccc4C3)cc2)c1` gave MITF primary -3, TEAD-YAP block 36*, FBW7 activator 0 and GPR151 activ 0.
`CC(=O)Nc1ccc(Nc2nc(Nc3ccc(N4CCOCC4)cc3)nc3c2ncn3-c2ccccc2)cc1` gave MITF primary 8, TEAD-YAP block -2, FBW7 activator 0 and GPR151 activ -2.
For CC(=O)N1CCCC(c2nnc(-c3ccccc3F)s2)C1 (stereo not drawn) the results were MITF primary -1, TEAD-YAP block 82*, FBW7 activator 0 and GPR151 activ -6.
For O=C(Nc1ccccc1-n1ccnc1)c1ncoc1-c1ccccc1C(F)(F)F the results were MITF primary 8, TEAD-YAP block 6, FBW7 activator 0 and GPR151 activ 1.
For Cc1nc(NCCc2ccccc2)c2c3c(sc2n1)CCC3 the results were MITF primary -8, TEAD-YAP block -2, FBW7 activator 0 and GPR151 activ 2.
`CSc1cnn(-c2ccccc2)c(=O)c1SC` gave MITF primary 7, TEAD-YAP block 5, FBW7 activator 1.9* and GPR151 activ 1.
Screening CC(=O)C(CC(=O)N1CCCCCC1)C(=O)Nc1ccccc1Cl (stereo not drawn) returned MITF primary 0, TEAD-YAP block -2, FBW7 activator 0 and GPR151 activ 0.
Screening Cc1c(C(=O)N2CCOCC2)oc2c1-c1nn(CC(=O)NCc3ccccn3)cc1CC2 returned MITF primary 0, TEAD-YAP block -13, FBW7 activator -1 and GPR151 activ -1.
`CC(C)CN1CCN2C(=O)[C@H](Cc3ccc(Cl)cc3)NC(=O)[C@H]2C1` gave MITF primary 1, TEAD-YAP block 10, FBW7 activator 0 and GPR151 activ 2.
Screening Cc1cc(C)c(NC(=O)c2ccc(Cl)cc2)c([N+](=O)[O-])c1 returned MITF primary -2, TEAD-YAP block 42*, FBW7 activator 0 and GPR151 activ -2.
